Calls of active or inactive are those of the source.
Columns and labels:
[1] = binders of probe aFSTL3 on microarray, primary screen, stem cell growth factor project, biochemical, small-molecule microarray, fluorescence 635/667 (AID 1064); conditions: higher = more signal;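 also: measures binding of the biotinylated anti-FSTL3 antibody to printed compounds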
[2] = binders from COS7 lysate, DM2A8 probe, primary screen, torsin A project, cell lysate, small-molecule microarray, fluorescence 635/667 (AID 1065); conditions: higher = more signal, COS7 lysate expressing mutant human TOR1A
[3] = binders of probe aFGF2 on microarray, primary screen, stem cell growth factor project, biochemical, small-molecule microarray, fluorescence 635/667 (AID 1067); conditions: higher = more signal;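 also: measures binding of biotinylated aFGF2 protein to printed compounds on slides; z-score merges feature fluorescence and signal-to-noise across triplicate slides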
[4] = binders of probe aFGF10 on microarray, primary screen, stem cell growth factor project, biochemical, small-molecule microarray, fluorescence 635/667 (AID 1071); conditions: higher = more signal;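 also: score merges 667 nm spot intensity and signal to noise from triplicate slides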
[5] = molecular target: Neurogenic locus notch homolog protein 2 (Homo sapiens) (UniProt Q04721); experiment: Notch2 binders on small-molecule microarrays, primary screen, biochemical, small-molecule microarray, 635 nm fluorescence, stem cell growth factors (AID 1073); conditions: Notch2 binding, higher = more signal
[6] = molecular target: Pro-neuregulin-1, membrane-bound isoform (Homo sapiens) (UniProt Q02297); experiment: NRG1 binders on small-molecule microarrays, primary screen, psychiatric disease protein project, biochemical, small-molecule microarray, fluorescence 635/667 (AID 1075); conditions: NRG1 binding, 635 nm fluorescence, higher = more signal;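 also: score combines 667 nm spot fluorescence with signal to noise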
[7] = test system: Neuregulin-1 EGF-like domain; experiment: binders of neuregulin-1 EGF-like domain, primary screen, biochemical, small-molecule microarray, 635 nm fluorescence (AID 1081); conditions: small-molecule microarray binding, higher = more signal;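 also: binding of the protein to compounds printed on small-molecule microarray slides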
[8] = FRG1 promoter luciferase signal modulators, primary screen, FRG1 inhibition for FSHD, cell-based, C2C12 myotubes, firefly/Renilla luciferase, luminescence (AID 1084); conditions: higher = more signal, called active from +8 up or from −8 down
[9] = binders of probe aFST on microarray, primary screen, stem cell growth factor project, biochemical, small-molecule microarray, fluorescence 635/667 (AID 1086); conditions: higher = more signal;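 also: score merges 667 nm fluorescence with signal-to-noise of each printed compound spot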
[10] = binders of probe aHhip on microarray, primary screen, stem cell growth factor project, biochemical, small-molecule microarray, fluorescence 635/667 (AID 1087); conditions: higher = more signal;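 also: score merges spot fluorescence at 667nm with spot signal to noise ratio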
[11] = test system: PRMT1 (protein arginine N-methyltransferase 1); experiment: PRMT1 binders on small-molecule microarrays, primary screen, biochemical, small-molecule microarray, 635 nm fluorescence (AID 1088); conditions: small-molecule microarray binding, higher = more signal;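 also: binding of Prmt1 protein to compounds spotted on small-molecule microarray slides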
[12] = yeast growth modulation, basal conditions, primary screen, YJM789 clinical isolate, OD600, 24 h (AID 1089);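 also: growth of clinical yeast isolate S. cerevisiae YJM 789 seeded 1000 cells per well; test concentration not given here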; conditions: S. cerevisiae YJM789 growth, higher = more signal, called active from +8 up or from −8 down
[13] = fission yeast growth modulation, primary screen, strain 972, OD600, 24 h, no modulator (AID 1090);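 also: basal condition with compound alone and no growth modifier present; test concentration not given here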; conditions: S. pombe 972 growth, higher = more signal, called active from +8 up or from −8 down
[14] = S. cerevisiae growth modulation with rapamycin, primary screen, strain BY4716, OD600, 96 h (AID 1091); conditions: higher = more signal, called active from +8 up or from −8 down; also: test concentration not given here
[15] = molecular target: Torsin-1A-interacting protein 2 (Homo sapiens) (UniProt Q8NFQ8); experiment: LULL1 binders on small-molecule microarray, primary screen, cell lysate, human LULL1 lysate, 635/667 nm fluorescence (AID 1092); conditions: hLULL1 lysate binding, 635 nm fluorescence, higher = more signal;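 also: probe is lysate of COS7 cells overexpressing human LULL1; score merges per-feature 667 nm fluorescence with signal-to-noise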
[16] = E. coli growth modulation, two-sided OD650, primary screen, E. coli filamentation project, strain DRC41, 24 h (AID 1093); conditions: OD650, 24 h, higher = more signal, called active from +8 up or from −8 down;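 also: MC1000 strain lacking acrAB efflux and sulA so SOS filamentation is blocked; test concentration not given here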
[17] = small-molecule microarray binders of probe aLefty2, primary screen, biochemical, biotinylated probe, 635/667 nm fluorescence (AID 1094); conditions: higher = more signal;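 also: score merges spot fluorescence near 667 nm with spot signal-to-noise ratio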
[18] = test system: Noggin (protein binding on small-molecule microarray); experiment: Noggin binders on small-molecule microarray, primary screen, biochemical, 635/667 nm fluorescence (AID 1095); conditions: 635 nm fluorescence, higher = more signal;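 also: score merges 667 nm feature fluorescence with signal to noise over triplicate slides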
[19] = molecular target: Neurogenic locus notch homolog protein 3 (Homo sapiens) (UniProt Q9UM47); experiment: NOTCH3 binders on small-molecule microarray, primary screen, biochemical, 635/667 nm fluorescence (AID 1096); conditions: NOTCH3 binding, 635 nm fluorescence, higher = more signal
[20] = small-molecule microarray binders of probe aEGFR, primary screen, biochemical, biotinylated probe, 635/667 nm fluorescence (AID 1097); conditions: higher = more signal;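 also: probe is a biotinylated anti-EGFR antibody binding compounds printed on slides; score combines fluorescence near 667 nm and signal to noise of each spot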

Torsin-1A-interacting protein 2 (Homo sapiens), sequence (Q8NFQ8 whole entry, looked up): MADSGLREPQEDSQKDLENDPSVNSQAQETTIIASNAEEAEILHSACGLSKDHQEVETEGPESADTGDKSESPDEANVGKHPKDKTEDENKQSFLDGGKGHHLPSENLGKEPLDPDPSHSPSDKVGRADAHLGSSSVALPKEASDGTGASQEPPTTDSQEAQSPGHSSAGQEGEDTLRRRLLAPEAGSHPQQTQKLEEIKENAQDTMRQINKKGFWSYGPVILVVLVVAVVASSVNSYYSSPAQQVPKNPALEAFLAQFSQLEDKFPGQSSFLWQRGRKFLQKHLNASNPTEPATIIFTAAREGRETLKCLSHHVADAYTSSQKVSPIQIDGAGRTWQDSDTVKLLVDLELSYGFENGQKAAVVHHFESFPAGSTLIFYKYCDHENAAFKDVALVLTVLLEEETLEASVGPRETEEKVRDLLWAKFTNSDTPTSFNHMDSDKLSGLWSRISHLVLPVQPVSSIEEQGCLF
Neurogenic locus notch homolog protein 2 (Homo sapiens), sequence (Q04721 whole entry, looked up, canonical isoform): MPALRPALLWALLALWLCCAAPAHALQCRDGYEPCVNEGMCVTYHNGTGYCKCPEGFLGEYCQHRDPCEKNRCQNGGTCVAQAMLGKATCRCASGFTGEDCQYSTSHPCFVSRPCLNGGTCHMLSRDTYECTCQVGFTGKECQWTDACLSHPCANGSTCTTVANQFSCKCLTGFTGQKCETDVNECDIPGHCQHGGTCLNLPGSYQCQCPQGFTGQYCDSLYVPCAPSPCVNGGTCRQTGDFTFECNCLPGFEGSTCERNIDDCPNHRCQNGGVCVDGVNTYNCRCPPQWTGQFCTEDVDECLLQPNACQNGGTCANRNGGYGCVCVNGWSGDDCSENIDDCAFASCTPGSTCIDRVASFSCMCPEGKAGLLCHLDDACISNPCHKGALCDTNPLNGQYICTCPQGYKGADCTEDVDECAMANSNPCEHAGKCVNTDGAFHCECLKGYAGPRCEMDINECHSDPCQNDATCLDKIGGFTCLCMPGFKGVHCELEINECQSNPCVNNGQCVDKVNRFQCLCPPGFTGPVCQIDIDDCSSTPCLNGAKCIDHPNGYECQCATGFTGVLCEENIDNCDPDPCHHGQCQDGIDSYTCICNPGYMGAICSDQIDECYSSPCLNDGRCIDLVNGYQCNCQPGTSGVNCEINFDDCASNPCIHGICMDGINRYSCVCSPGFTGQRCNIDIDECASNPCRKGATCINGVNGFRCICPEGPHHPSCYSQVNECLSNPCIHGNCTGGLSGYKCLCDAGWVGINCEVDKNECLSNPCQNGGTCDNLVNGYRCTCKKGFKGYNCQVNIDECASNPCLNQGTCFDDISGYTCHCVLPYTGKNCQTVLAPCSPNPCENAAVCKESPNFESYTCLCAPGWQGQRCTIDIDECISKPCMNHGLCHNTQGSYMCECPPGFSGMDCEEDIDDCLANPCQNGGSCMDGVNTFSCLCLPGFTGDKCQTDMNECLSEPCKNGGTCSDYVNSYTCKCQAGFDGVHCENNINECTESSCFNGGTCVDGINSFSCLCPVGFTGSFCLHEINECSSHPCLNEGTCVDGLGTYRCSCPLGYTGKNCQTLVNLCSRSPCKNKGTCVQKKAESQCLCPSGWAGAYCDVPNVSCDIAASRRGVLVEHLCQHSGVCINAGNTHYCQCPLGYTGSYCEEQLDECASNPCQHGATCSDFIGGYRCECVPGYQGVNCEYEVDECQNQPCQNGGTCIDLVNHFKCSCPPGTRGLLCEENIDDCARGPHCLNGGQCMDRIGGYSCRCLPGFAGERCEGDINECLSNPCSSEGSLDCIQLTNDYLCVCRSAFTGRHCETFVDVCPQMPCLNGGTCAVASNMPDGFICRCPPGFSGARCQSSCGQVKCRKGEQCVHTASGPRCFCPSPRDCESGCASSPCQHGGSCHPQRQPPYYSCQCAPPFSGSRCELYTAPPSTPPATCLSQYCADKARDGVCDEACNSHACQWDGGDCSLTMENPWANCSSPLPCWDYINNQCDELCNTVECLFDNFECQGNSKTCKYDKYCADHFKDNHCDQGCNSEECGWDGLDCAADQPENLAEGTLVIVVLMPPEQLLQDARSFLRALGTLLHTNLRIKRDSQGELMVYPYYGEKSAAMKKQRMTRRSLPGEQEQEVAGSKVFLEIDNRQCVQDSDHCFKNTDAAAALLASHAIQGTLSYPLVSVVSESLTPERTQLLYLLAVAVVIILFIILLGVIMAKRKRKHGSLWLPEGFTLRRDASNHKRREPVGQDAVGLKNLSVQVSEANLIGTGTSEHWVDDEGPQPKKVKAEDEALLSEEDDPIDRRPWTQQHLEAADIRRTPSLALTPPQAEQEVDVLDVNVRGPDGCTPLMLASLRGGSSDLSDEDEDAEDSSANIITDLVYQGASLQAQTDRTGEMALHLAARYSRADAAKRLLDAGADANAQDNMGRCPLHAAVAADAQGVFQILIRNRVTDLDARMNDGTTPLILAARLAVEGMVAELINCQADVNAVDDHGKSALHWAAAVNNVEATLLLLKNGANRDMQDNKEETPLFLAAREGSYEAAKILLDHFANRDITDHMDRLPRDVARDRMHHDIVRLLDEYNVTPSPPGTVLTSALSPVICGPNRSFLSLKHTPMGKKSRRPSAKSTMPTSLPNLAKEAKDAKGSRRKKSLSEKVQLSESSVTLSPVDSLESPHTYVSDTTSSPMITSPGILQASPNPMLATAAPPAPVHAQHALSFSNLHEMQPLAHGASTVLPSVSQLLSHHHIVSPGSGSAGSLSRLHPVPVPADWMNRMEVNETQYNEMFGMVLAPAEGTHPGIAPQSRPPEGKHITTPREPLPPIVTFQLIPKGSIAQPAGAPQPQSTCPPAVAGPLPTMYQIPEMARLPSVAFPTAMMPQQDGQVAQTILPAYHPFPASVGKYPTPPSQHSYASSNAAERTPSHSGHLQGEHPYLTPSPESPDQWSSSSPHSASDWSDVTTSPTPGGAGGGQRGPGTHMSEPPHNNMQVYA
Pro-neuregulin-1, membrane-bound isoform (Homo sapiens), sequence (Q02297 whole entry, looked up, the tested form may be a part, canonical isoform): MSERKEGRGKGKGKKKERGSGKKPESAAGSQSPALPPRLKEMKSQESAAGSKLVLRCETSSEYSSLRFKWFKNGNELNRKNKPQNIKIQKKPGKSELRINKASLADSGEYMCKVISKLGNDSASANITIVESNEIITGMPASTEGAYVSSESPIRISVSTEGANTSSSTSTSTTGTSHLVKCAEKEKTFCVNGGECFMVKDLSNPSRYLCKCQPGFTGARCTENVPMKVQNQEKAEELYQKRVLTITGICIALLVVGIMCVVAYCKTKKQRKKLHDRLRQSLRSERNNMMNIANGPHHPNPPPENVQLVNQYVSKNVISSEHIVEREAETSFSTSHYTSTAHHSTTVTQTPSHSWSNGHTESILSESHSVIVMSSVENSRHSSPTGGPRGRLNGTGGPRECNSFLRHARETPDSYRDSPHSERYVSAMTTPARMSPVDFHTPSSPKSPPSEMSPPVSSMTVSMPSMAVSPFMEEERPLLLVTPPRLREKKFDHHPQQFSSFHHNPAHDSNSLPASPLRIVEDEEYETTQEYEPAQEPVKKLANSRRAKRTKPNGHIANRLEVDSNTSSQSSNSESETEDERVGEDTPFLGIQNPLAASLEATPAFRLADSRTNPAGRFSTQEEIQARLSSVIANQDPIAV

| SMILES | composite z-score [1] | composite z-score [2] | composite z-score [3] | composite z-score [4] | composite z-score [5] | composite z-score [6] | composite z-score [7] | z-score [8] | composite z-score [9] | composite z-score [10] | composite z-score [11] | z-score [12] | z-score [13] | z-score [14] | composite z-score [15] | z-score [16] | composite z-score [17] | composite z-score [18] | composite z-score [19] | composite z-score [20] |
| --- | --- | --- | --- | --- | --- | --- | --- | --- | --- | --- | --- | --- | --- | --- | --- | --- | --- | --- | --- | --- |
| C=CCN1C(=O)[C@@]2(O[C@@H](CCn3cc(CCO)nn3)[C@H]([Si](C)(C)c3ccc(OC)cc3)[C@H]2C)c2cc(NC(=O)c3ccc(OC)cc3)ccc21 | -0.0186 | 0.463 | -0.0493 | 0.051 | 0.0039 | 0.457 | 0.672 | -2.22 (inactive) | 0.309 | -0.0994 | 1.49 | -0.0986 (inactive) | -1.27 (inactive) | -0.738 (inactive) | 0.674 | 1.31 (inactive) | -0.0985 | 1.04 | 0.742 | -0.0895 |
| C=CCNC(=O)[C@@H]1[C@H]2C(=O)O[C@H](c3ccccc3)[C@H](c3ccccc3)N2[C@H](c2ccc(O)cc2)[C@@]12C(=O)Nc1ccc(C#Cc3ccc(OC)cc3)cc12 | -0.112 | 0.712 | 0.0356 | 0.69 | 1.46 | 0.489 | 1.16 | 0.606 (inactive) | 0.496 | -0.0672 | 1.54 | -0.147 (inactive) | -1.67 (inactive) | 2.97 (inactive) | 1.96 | 2.8 (inactive) | 0.0005 | 0.436 | 1.14 | -0.0019 |
| CCOC(=O)C[C@H]1[C@H](OC(=O)c2ccc(C(=O)c3ccccc3)cc2)[C@@H](NC(=O)Cc2ccc(OC)cc2)c2cc(OCCCO)ccc2N1C(=O)Cc1ccc(OC)cc1 | 0.0476 | 0.346 | 0.007 | 0.35 | 0.903 | 0.752 | 0.668 | -1.22 (inactive) | 0.971 | -0.132 | 1.21 | -0.574 (inactive) | -1.42 (inactive) | -0.914 (inactive) | 1.66 | 1.78 (inactive) | 0.0673 | 0.22 | 1.13 | -0.0131 |
| CC(C)C(=C=CC[C@@H](O)c1ccc(CO)o1)CCO | -0.416 | 0.443 | 0.007 | 0.768 | -0.298 | 0.632 | 1.19 | 0.136 (inactive) | -0.304 | 0.065 | 0.821 | 1.15 (inactive) | -1.09 (inactive) | -0.24 (inactive) | 1.28 | 1.17 (inactive) | -0.237 | 0.852 | 0.116 | -0.191 |
| CCOC(=O)C[C@H]1[C@H](OC(=O)c2ccc(-c3ccccc3)cc2)[C@@H](NC(=O)c2ccccc2)c2cc(OCCCO)ccc2N1C(=O)c1ccccc1 | -0.3 | 0.707 | 0.0216 | 0.281 | 0.741 | 0.622 | 0.773 | -0.867 (inactive) | 0.515 | 0.201 | 1.35 | -1.08 (inactive) | -1.94 (inactive) | -0.596 (inactive) | 1.69 | 2.17 (inactive) | 0.0921 | -0.0461 | 0.526 | -0.019 |
| C=CCN1C(=O)[C@]2(O[C@H](CCn3cc([C@H](O)c4ccccc4)nn3)[C@@H]([Si](C)(C)c3ccc(OC)cc3)[C@@H]2C)c2cc(N3CCOC3=O)ccc21 | 0.264 | 0.443 | -0.154 | -0.213 | -0.74 | 0.579 | 1.16 | -2.7 (inactive) | -0.297 | -0.0128 | 1.37 | 0.326 (inactive) | 0.155 (inactive) | 4.47 (inactive) | 1.41 | 1.75 (inactive) | -0.23 | -0.394 | -0.583 | -0.232 |
| CC(C)(C)OC(=O)CC[C@]1(C(=O)NCc2ccccc2)N=C(c2ccc(OCCCO)cc2)O[C@H]1c1ccccc1N=[N+]=[N-] | 1.4 | 1.11 | 0.231 | 0.907 | 1.65 | 1.91 | 1.26 | 1.14 (inactive) | 1.62 | -0.248 | 1.55 | -0.182 (inactive) | -0.654 (inactive) | 2.97 (inactive) | 3.41 | 0.876 (inactive) | 0.782 | 1.69 | 1.02 | 0.593 |
| [N-]=[N+]=NCc1ccccc1C[C@@]1(C(=O)O)N=C(c2ccc(OCCCO)cc2)O[C@@H]1c1ccccc1 | 0.673 | -0.231 | -0.134 | -0.927 | -0.0526 | 1.86 | 0.754 | -1.08 (inactive) | 0.0724 | -0.226 | 0.244 | -0.921 (inactive) | -1.23 (inactive) | -1.22 (inactive) | 2.45 | 0.41 (inactive) | 0.0424 | -0.811 | -0.364 | -0.221 |
| C=C[C@H](OC)[C@@H](OC(=O)Nc1ccc(OC)cc1)c1ccc(OC)c(O)c1 | 1.46 | -0.68 | -0.209 | -1.29 | -2.83 | 0.272 | 0.843 | 1.51 (inactive) | -1.11 | -0.487 | -1.07 | 0.698 (inactive) | -0.133 (inactive) | 0.551 (inactive) | -0.0649 | 2.09 (inactive) | -0.21 | -1.8 | -0.805 | -0.373 |
| C#CCOc1ccc(C[C@H]2C(=O)O[C@H](Cc3ccccc3)[C@H](/C=C/C3CC3)N2CC#C)cc1 | 0.372 | 0.259 | -0.14 | -0.118 | -0.487 | -0.13 | 0.141 | -4.41 (inactive) | -0.652 | -0.0074 | -0.746 | 1.35 (inactive) | -0.795 (inactive) | 0.519 (inactive) | 0.408 | 2.04 (inactive) | -0.139 | -0.493 | -1.74 | -0.206 |
